{"source": "the supplement of paper PMC8728848", "assay_in_all_cases": "glycan array binding signal (z-score within array); higher = stronger binding", "settings_in_all_cases": "glycan notation: IUPAC condensed, linker removed", "key": {"[1]": {"target": "Gal(b1-4)GlcNAc(b1-3)[Fuc(a1-3)GlcNAc(b1-6)]Gal(b1-4)Glc", "procedure,_shortened": "(§1)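 From the Consortium for Functional Glycomics database, 3228 arrays were curated, keeping only those whose protein sequence was available. Binding is given as a within-array Z-score averaged across arrays sharing a protein sequence and across linkers. Negative Z-scores can be read as non-binding.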"}, "[2]": {"target": "Gal(b1-4)GlcNAc(b1-6)[Gal(b1-4)GlcNAc(b1-3)]GalNAc", "procedure,_shortened": "as §1"}, "Gal3S(b1-4)Glc": {"target": "Gal3S(b1-4)Glc", "procedure,_shortened": "as §1"}, "[3]": {"target": "Gal3S(b1-4)[Fuc(a1-3)]Glc6S", "procedure,_shortened": "as §1"}, "Gal6S(b1-4)GlcNAc": {"target": "Gal6S(b1-4)GlcNAc", "procedure,_shortened": "as §1"}, "GalNAc(a1-3)GalNAc": {"target": "GalNAc(a1-3)GalNAc", "procedure,_shortened": "as §1"}, "GalNAc(b1-4)GlcNAc6S": {"target": "GalNAc(b1-4)GlcNAc6S", "procedure,_shortened": "as §1"}, "[4]": {"target": "Glc(a1-6)Glc(a1-6)Glc(a1-6)Glc", "procedure,_shortened": "as §1"}, "[5]": {"target": "GlcA3S(b1-3)Gal(b1-4)GlcNAc(b1-2)Man", "procedure,_shortened": "as §1"}, "[6]": {"target": "GlcNAc(a1-4)Gal(b1-4)GlcNAc(b1-3)Gal(b1-4)Glc", "procedure,_shortened": "as §1"}, "[7]": {"target": "GlcNAc(b1-2)[GlcNAc(b1-6)]Man(a1-6)[GlcNAc(b1-2)Man(a1-3)]Man(b1-4)GlcNAc(b1-4)GlcNAc", "procedure,_shortened": "as §1"}, "[8]": {"target": "GlcNAc(b1-3)Gal(b1-4)GlcNAc(b1-3)Gal(b1-4)GlcNAc(b1-2)[GlcNAc(b1-3)Gal(b1-4)GlcNAc(b1-3)Gal(b1-4)GlcNAc(b1-6)]Man(a1-6)[GlcNAc(b1-3)Gal(b1-4)GlcNAc(b1-3)Gal(b1-4)GlcNAc(b1-2)Man(a1-3)]Man(b1-4)GlcNAc(b1-4)[Fuc(a1-6)]GlcNAc", "procedure,_shortened": "as §1"}, "[9]": {"target": "GlcNAc(b1-3)Gal(b1-4)GlcNAc(b1-3)Gal(b1-4)GlcNAc(b1-3)Gal(b1-4)GlcNAc(b1-2)Man(a1-3)[GlcNAc(b1-3)Gal(b1-4)GlcNAc(b1-3)Gal(b1-4)GlcNAc(b1-3)Gal(b1-4)GlcNAc(b1-2)Man(a1-6)]Man(b1-4)GlcNAc(b1-4)[Fuc(a1-6)]GlcNAc", "procedure,_shortened": "as §1"}, "[10]": {"target": "GlcNAc6S(b1-3)Gal(b1-4)GlcNAc", "procedure,_shortened": "as §1"}, "[11]": {"target": "Neu5Ac(a2-3)Gal(b1-3)GlcNAc(b1-3)Gal(b1-3)GlcNAc", "procedure,_shortened": "as §1"}, "[12]": {"target": "Neu5Ac(a2-3)Gal(b1-3)GlcNAc(b1-3)Gal(b1-4)GlcNAc", "procedure,_shortened": "as §1"}, "[13]": {"target": "Neu5Ac(a2-3)Gal(b1-3)GlcNAc6S", "procedure,_shortened": "as §1"}, "[14]": {"target": "Neu5Ac(a2-3)Gal(b1-3)[Fuc(a1-4)]GlcNAc(b1-3)Gal(b1-4)[Fuc(a1-3)]GlcNAc", "procedure,_shortened": "as §1"}, "[15]": {"target": "Neu5Ac(a2-3)[GalNAc(b1-4)]Gal(b1-4)Glc", "procedure,_shortened": "as §1"}, "[16]": {"target": "Neu5Ac(a2-6)Gal(b1-4)GlcNAc(b1-2)Man(a1-6)Man(b1-4)GlcNAc(b1-4)GlcNAc", "procedure,_shortened": "as §1"}, "[17]": {"target": "Neu5Ac(a2-6)Gal(b1-4)GlcNAc(b1-2)Man(a1-6)[Gal(b1-4)GlcNAc(b1-2)Man(a1-3)]Man(b1-4)GlcNAc(b1-4)GlcNAc", "procedure,_shortened": "as §1"}, "[18]": {"target": "Neu5Ac(a2-6)Gal(b1-4)GlcNAc(b1-2)[Neu5Ac(a2-6)Gal(b1-4)GlcNAc(b1-4)]Man(a1-3)[GlcNAc(b1-4)][Neu5Ac(a2-6)Gal(b1-4)GlcNAc(b1-2)[Neu5Ac(a2-6)Gal(b1-4)GlcNAc(b1-6)]Man(a1-6)]Man(b1-4)GlcNAc(b1-4)GlcNAc", "procedure,_shortened": "as §1"}, "[19]": {"target": "Neu5Ac(a2-6)GalNAc(b1-4)GlcNAc", "procedure,_shortened": "as §1"}, "[20]": {"target": "Neu5Ac(a2-8)Neu5Ac(a2-3)[GalNAc(b1-4)]Gal(b1-4)Glc", "procedure,_shortened": "as §1"}, "[21]": {"target": "Neu5Ac(a2-8)Neu5Ac(a2-8)Neu5Ac(a2-3)Gal(b1-4)Glc", "procedure,_shortened": "as §1"}, "[22]": {"target": "Neu5Gc(a2-3)Gal(b1-4)GlcNAc(b1-3)Gal(b1-4)GlcNAc(b1-2)Man(a1-3)[Neu5Gc(a2-3)Gal(b1-4)GlcNAc(b1-3)Gal(b1-4)GlcNAc(b1-2)Man(a1-6)]Man(b1-4)GlcNAc(b1-4)GlcNAc", "procedure,_shortened": "as §1"}}, "note": "Only a selection was taken, and the strongest signals are over-represented in it overall."}
{"binder": "GS7807F-bth-514-18-514 (Bacteroides thetaiotaomicron) (protein) AGSCTGNFEEYNTNQFQIHEADPSTLMKSMIETIVNIQQNDSQMMDQMVGQLGGYLTCANVWSGTNFGTFNQSDAWNAGPWNTNFEKIYGNFFQIQEATNESGHYYAFARMIRAITMLRVADCYGPMPYSQVKKGNFYVAYDTEEQVYKNIMEDFASAANVLYNYYKDTNGNAPLASNDPVFSGNYANWARLANSMRLRVAIRISTAYPEMAKENAEAAASHEAGLIEANNDNAMMDCGSQTNPYQLAAVSWGDLRVNANIVDYMNGYGDPRMSKYFNHSTFTGHTQEYVGMRSGEDGFAKSDVAGYSIPAITGTSKLLVFCAAETAFLRAEGKLKNWSVGNKSAKEYYEEGIKLSMEQYGTTMPDNYLTNTEKPTVSHNNDPRGHAYTISNTVAVAWNDNNEEENLQRIITQKWIANYPLGLEAWAEYRRTGYPELYPCIDNLSPSGVDSKRGMRRLRFPYTEVQNNHSNYQQGVSYLKNGGPDNEATDLSWGKTN", "values": [{"measurement": "glycan array binding signal (z-score)", "setting": "[1]", "result": 1.53}, {"measurement": "glycan array binding signal (z-score)", "setting": "[2]", "result": 0.25}, {"measurement": "glycan array binding signal (z-score)", "setting": "Gal3S(b1-4)Glc", "result": 0.164}, {"measurement": "glycan array binding signal (z-score)", "setting": "[3]", "result": 3.48}, {"measurement": "glycan array binding signal (z-score)", "setting": "Gal6S(b1-4)GlcNAc", "result": 0.547}, {"measurement": "glycan array binding signal (z-score)", "setting": "GalNAc(a1-3)GalNAc", "result": 0.13}, {"measurement": "glycan array binding signal (z-score)", "setting": "GalNAc(b1-4)GlcNAc6S", "result": 0.521}, {"measurement": "glycan array binding signal (z-score)", "setting": "[4]", "result": -0.652}, {"measurement": "glycan array binding signal (z-score)", "setting": "[5]", "result": -0.771}, {"measurement": "glycan array binding signal (z-score)", "setting": "[6]", "result": -0.587}, {"measurement": "glycan array binding signal (z-score)", "setting": "[7]", "result": -0.73}, {"measurement": "glycan array binding signal (z-score)", "setting": "[8]", "result": 0.581}, {"measurement": "glycan array binding signal (z-score)", "setting": "[9]", "result": 3.26}, {"measurement": "glycan array binding signal (z-score)", "setting": "[10]", "result": 1.06}, {"measurement": "glycan array binding signal (z-score)", "setting": "[11]", "result": -0.891}, {"measurement": "glycan array binding signal (z-score)", "setting": "[12]", "result": -0.842}, {"measurement": "glycan array binding signal (z-score)", "setting": "[13]", "result": -0.491}, {"measurement": "glycan array binding signal (z-score)", "setting": "[14]", "result": 0.124}, {"measurement": "glycan array binding signal (z-score)", "setting": "[15]", "result": -0.409}, {"measurement": "glycan array binding signal (z-score)", "setting": "[16]", "result": 3.88}, {"measurement": "glycan array binding signal (z-score)", "setting": "[17]", "result": 3.49}, {"measurement": "glycan array binding signal (z-score)", "setting": "[18]", "result": 0.039}, {"measurement": "glycan array binding signal (z-score)", "setting": "[19]", "result": -0.875}, {"measurement": "glycan array binding signal (z-score)", "setting": "[20]", "result": 3.32}, {"measurement": "glycan array binding signal (z-score)", "setting": "[21]", "result": -0.82}, {"measurement": "glycan array binding signal (z-score)", "setting": "[22]", "result": -0.775}]}
